Results on 40 compounds are retold here after PubChem BioAssay (NCATS).

Each structure is given as a SMILES string. Results filed as inconclusive are left out. Activity calls are given as the source filed them. Calls come from the whole dose curve; as a rule, active = well fitted cell-killing curve with a large enough effect; inconclusive = small, poorly fitted or top-dose-only effect, or effect the other way; inactive = no such curve, though single readings can be large or run the other way.
Potency is the fitted concentration of half-maximal effect.

The assay can be described thus: Quantitative High-Throughput drug screen in 47 multiple myeloma cell lines against the NCATS MIPE library collection: AMO1_DSMZ cell viability assay (AID 1918927; note: nearly all actives have a fitted effect of over 30% in size). The note with it: AMO1 myeloma cells viability, CellTiter-Glo ATP luminescence, 48 h; series mostly up to 45.8 µM. The source says:
PI: Beverly A. Mock Ph.D.
Laboratory of Cancer Biology and Genetics,
Center for Cancer Research, National Cancer Institute,
National Institute of Health, Bethesda, Maryland
Drug resistance and disease progression are common in multiple myeloma (MM) patients, underscoring the need for new therapeutic combinations. […] We hypothesized that effective combinations would reduce MYC expression and enhance p16 activity. […] These preclinical data identify potentially useful drug combinations for evaluation in drug-resistant MM and reveal potential mechanisms of combined drug sensitivity.
Described herein is the primary MIPE qHTS used to cherrypick compounds. Validated compounds were then further tested for potential synergistic activiy.
[1] Peat TJ, Gaikwad SM, Dubois W, Gyabaah-Kessie N, Zhang S, Gorjifard S, Phyo Z, Andres M, Hughitt VK, Simpson RM, Miller MA, Girvin AT, Taylor A, Williams D, D'Antonio N, Zhang Y, Rajagopalan A, Flietner E, Wilson K, Zhang X, Shinn P, Klumpp-Thomas C, McKnight C, Itkin Z, Chen L, Kazandijian D, Zhang J, Michalowski AM, Simmons JK, Keats J, Thomas CJ, Mock BA. Drug combinations identified by high-throughput screening promote cell cycle transition and upregulate Smad pathways in myeloma. Cancer Lett. 2023 Aug 1;568:216284. doi: 10.1016/j.canlet.2023.216284. Epub 2023 Jun 24. PMID: 37356470; PMCID: PMC10408729.
SEQUENCE No. (e.g., 1, 2, 3, etc.); […] (e.g., Cells, Incubation, Reagent, etc.); VALUE and DESCRIPTION.
1; Cells; 5 uL; white, solid bottom 1536-well Greiner assay plate.
2; Compounds; 23 nL; Kalypsis pin tool (Wako USA) equipped with a 1536-well pin head to transfer to the assay plates.
3; Incubation; 48 hours; 37C incubation.
4; Reagent;5uL; CellTiter Glo (Promega).
5; Detector; 425V; Luminescence; Viewlux PerkinElmer.
NOTES (numbers refer to Sequence numbers above)
1. The cell-based screening methods employed in this study were like those previously published. Briefly, the corresponding myeloma cell lines were screened in 1,536-well plates with 500 cells, 5-uL per well for inhibition of cell viability (assessed by measuring ATP levels with CellTiterGlo).
2. NCATS MIPE 4.0 library of approved and investigational drugs were added using the Kalypsis pin tool. Wells treated with DMSO only for 100% viability and media only wells for 0% viability were used as controls.
3. The assay plates were covered and incubated for 48 hours in a 37C, 5% CO2 incubator with controlled humidity.
4. After 48 hours, CellTilter-GloTM luminescent substrate mix (Promega) reagent was added to the assay plate and plates we incubated for 5 min at room temperature.
5. Signal was measured as median relative luminescence units on a ViewLux (PerkinElmer) multiplate reader.
[1] Heske CM, Davis MI, Baumgart JT, Wilson K, Gormally MV, Chen L, Zhang X, Ceribelli M, Duveau DY, Guha R, Ferrer M, Arnaldez FI, Ji J, Tran HL, Zhang Y, Mendoza A, Helman LJ, Thomas CJ. Matrix Screen Identifies Synergistic Combination of PARP Inhibitors and Nicotinamide Phosphoribosyltransferase (NAMPT) Inhibitors in Ewing Sarcoma. Clin Cancer Res. 2017 Dec 1;23(23):7301-7311. doi: 10.1158/1078-0432.CCR-17-1121. Epub 2017 Sep 12. PMID: 28899971; PMCID: PMC6636827.
A general note: In ATP-based viability assays light output follows the ATP content of the culture.
For the compound `CCCCCCCCCCCCCC(=O)N[C@H](CO)[C@H](O)c1ccc([N+](=O)[O-])cc1`, the Potency was 10.5 µM (active).

On to `CN1CCN2c3ncccc3Cc3ccccc3C2C1` (stereo not given), for which the Potency entry was “inactive”.

Turning to `Cc1ccccc1-n1c(Cn2nc(-c3cccc(O)c3)c3c(N)ncnc32)nc2cccc(C)c2c1=O`, the Potency was 0.372 µM (active).

For the compound `Cc1ccc(S(=O)(=O)Nc2nc3ccccc3nc2Nc2ccc3nsnc3c2)cc1`, the Potency was 0.512 µM (active).

For `CS(=O)(=O)c1ccc(C2=C(c3ccccc3)C(=O)OC2)cc1`, the Potency entry is “inactive”.

On to `COc1ccc2ccc(=O)oc2c1CC=C(C)C`, for which the Potency was 13.2 µM (active).

`O=C1Nc2ccc(I)cc2C1=Cc1cc(Br)c(O)c(Br)c1`: the Potency was 16.6 µM (active).

With `CO[C@H]1C=CO[C@@]2(C)Oc3c(C)c(O)c4c(O)c(c(C=NN5CCN(C)CC5)c(O)c4c3C2=O)NC(=O)C(C)=CC=C[C@H](C)[C@H](O)[C@@H](C)[C@@H](O)[C@@H](C)[C@H](OC(C)=O)[C@H]1C`, the Potency was 5.98 µM (active).

On to `CN1[C@H]2CC[C@H]1CC(OC(=O)c1c[nH]c3ccccc13)C2` (stereo not given in full), for which the Potency entry was “inactive”.

As for `CC(C)Oc1cc(Nc2nc(N[C@@H](C)c3ccc(F)cn3)ncc2Cl)[nH]n1`, the Potency was 18.7 µM (active).

For the compound `Cc1nn(Cc2ccccc2Cl)c(C)c1CN(C)CC(O)COc1ccc(Cl)cc1` (stereo not given), the Potency result is “inactive”.

Consider `O[C@@H](COc1cccc2ncccc12)CN1CCN(C2c3ccccc3[C@@H]3[C@H](c4ccccc42)C3(F)F)CC1` (stereo not given in full), for which the Potency entry is “inactive”.

Regarding `COc1cc(C=CC(=O)O)ccc1O`, the Potency entry is “inactive”.

Turning to `CN1c2ccccc2C(=O)N2CCc3c([nH]c4ccccc34)C21` (stereo not given), the Potency result is “inactive”.

In the case of `CCN(CC)CCCCNc1nc2cc(Cl)c(Cl)cc2nc1-c1ccc(-c2cccs2)s1`, the Potency was 6.62 µM (active).

Take `CCCCN(CCCC)CC(O)c1cc(Cl)cc2c1-c1ccc(Cl)cc1C2=Cc1ccc(Cl)cc1` (stereo not given): the Potency entry is “inactive”.

With `O=C(Nc1ncc(SCCN2CCCC2)s1)[C@]1(c2ccc(S(=O)(=O)C3CC3)cc2)C[C@@H]1C1CCCCC1`, the Potency was 8.33 µM (active).

With `CCC(=O)OCC(=O)[C@@]1(OC(=O)CC)[C@@H](C)C[C@@H]2[C@H]3CCC4=CC(=O)C=C[C@]4(C)[C@@]3(F)[C@@H](O)C[C@@]21C`, the Potency is 9.35 µM (active).

Take `COc1nc(C)cnc1NS(=O)(=O)c1cccnc1-c1ccc(-c2nnco2)cc1`: the Potency entry is “inactive”.

As for `C[C@@H](NC(=O)c1ncnc(N)c1Cl)c1ncc(C(=O)Nc2cc(C(F)(F)F)c(Cl)cn2)s1`, the Potency is 10.5 µM (active).

As to `CCc1cc(-c2n[nH]c(C)c2-c2ccc3c(c2)OCCO3)c(O)cc1O`, the Potency is 3.72 µM (active).

In the case of `O=C1CCCC(=O)C1C(=O)c1ccc(C(F)(F)F)cc1[N+](=O)[O-]`, the Potency entry was “inactive”.

In the case of `CCc1cccc(CC)c1NC(=O)N1Cc2[nH]nc(NC(=O)c3ccc(N4CCN(C)CC4)cc3)c2C1`, the Potency is 7.43 µM (active).

On to `CC[C@H](C)C(=O)O[C@H]1C[C@H](O)C=C2C=C[C@H](C)[C@H](CC[C@@H](O)C[C@@H](O)CC(=O)O)[C@H]21`, for which the Potency entry is “inactive”.

Consider `CC(C)[C@H](O)C(=O)N[C@@H](C)C(=O)N[C@@H]1C(=O)N(C)CCc2ccccc21`, for which the Potency result is “inactive”.

Regarding `CCNC(=O)Nc1ccc(Oc2ncnc(N)c2C=NOC)cc1Cl`, the Potency is 2.96 µM (active).

Consider `O=c1cc(-c2ccc(O)c(O)c2)oc2cc(O)cc(O)c12`, for which the Potency result was “inactive”.

For `Oc1ccc(C=Cc2cc(O)cc(O)c2)cc1`, the Potency entry is “inactive”.

For the compound `CC(C)(C)c1nc(-c2cccc(NS(=O)(=O)c3c(F)cccc3F)c2F)c(-c2ccnc(N)n2)s1`, the Potency was 3.72 µM (active).

Take `COc1cc2nccc(Oc3ccc(NC(=O)Nc4ccc(F)cc4F)c(F)c3)c2cc1OC`: the Potency result is “inactive”.

Take `COC1CCC(C(=O)c2ccc3nc4c(cc3c2)CCCO4)CC1` (stereo not given): the Potency is 18.7 µM (active).

For the compound `C[C@@H]1CC=CC=CC=CC=C[C@@H](O[C@@H]2O[C@H](C)[C@@H](O)[C@H](N)[C@H]2O)C[C@@H]2O[C@](O)(C[C@@H](O)C[C@@H]3O[C@@H]3C=CC(=O)O1)C[C@H](O)[C@@H]2C(=O)O`, the Potency result was “inactive”.

Take `O=C(C=Cc1ccc(O)cc1)c1ccc(O)cc1O`: the Potency was 10.5 µM (active).

In the case of `COc1ccc2cc1Oc1ccc(cc1)C[C@H]1c3cc(c(OC)cc3CCN1C)Oc1c(OC)c(OC)cc3c1[C@H](C2)N(C)CC3`, the Potency is 7.43 µM (active).

For the compound `OC1CCC(Nc2ncc3nc(Nc4c(F)cc(F)cc4F)n([C@@H]4CCOC4)c3n2)CC1` (stereo not given in full), the Potency is 16.6 µM (active).

Take `CCOc1ccccc1N=Nc1c(C)[nH]n(-c2nc(-c3ccccc3)cs2)c1=O`: the Potency result is “inactive”.

Consider `CCN1C[C@H](C)n2c(c(O)c3c(=O)n(Cc4ccc(F)c(Cl)c4)nc(C(=O)NC)c32)C1=O`, for which the Potency entry is “inactive”.

Take `Cc1cnc(CNC(=O)c2c(=O)c3ccc(N4CCCN(C)CC4)nc3n3c2sc2ccccc23)cn1`: the Potency was 0.512 µM (active).

Turning to `CN[C@@H]1CN(c2ccc3c(=O)c(C(=O)O)cn(-c4nccs4)c3n2)C[C@@H]1OC`, the Potency is 0.812 µM (active).

For the compound `C[C@@H](O)[C@H]1C(=O)N2C(C(=O)OCOC(=O)C(C)(C)C)=C(SC3CN(C4=NCCS4)C3)[C@H](C)[C@H]12`, the Potency entry was “inactive”.
